# Only some compounds are listed: those with a hit (about 5.7% of all), similar ones and a draw of the others.
# BAZ2B inh – BAZ2B (human) inhibition; Q9UIF8; AlphaScreen BAZ2B-H3K14Ac peptide displacement; Potency, µM (top dose mostly 114 µM), usual class: inhibitors; 360,000 compounds, 4.4% hits; also: nearly all actives have a fitted effect of over 60% in size
#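 Inhibition is scored as reduced AlphaScreen emission. The BAZ2B/b-H3(5-23)K14Ac complex (50 nM each) in PBS pH 7.4, 0.01% Tween-20 meets compound (up to 110 uM) for 30 min at RT before bead addition.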
# PI5P4K alpha inh – PI5P4K alpha (human) kinase inhibition. P48426. PI5P4Kalpha enzyme, ADP-Glo luminescence, 60 min; hits give low values. max response, %. 330,000 compounds, 1.2% hits; active = max response of -50% or lower; inconclusive = between -30% and -50%; inactive = -30% or higher; also: value at the top dose of about 77 µM
#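 Compounds were pin-transferred onto PI5P4Kalpha and substrate in HEPES pH 7.4 buffer with EGTA, CHAPS and 5% DMSO. ATP (5 microM final) started the reaction, which ran 60 minutes at room temperature before ADP-Glo detection.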
# L3MBTL1 inh – L3MBTL1 (human) inhibition; Q9Y468; AlphaScreen L3MBTL1–H3K9me1 peptide binding; Potency, µM (series often up to 57.1 µM), hits mostly inhibitors; 230,000 compounds, 0.66% hits; also: nearly all actives have a fitted effect of over 60% in size
# Target sequence (Q9Y468 whole entry, looked up): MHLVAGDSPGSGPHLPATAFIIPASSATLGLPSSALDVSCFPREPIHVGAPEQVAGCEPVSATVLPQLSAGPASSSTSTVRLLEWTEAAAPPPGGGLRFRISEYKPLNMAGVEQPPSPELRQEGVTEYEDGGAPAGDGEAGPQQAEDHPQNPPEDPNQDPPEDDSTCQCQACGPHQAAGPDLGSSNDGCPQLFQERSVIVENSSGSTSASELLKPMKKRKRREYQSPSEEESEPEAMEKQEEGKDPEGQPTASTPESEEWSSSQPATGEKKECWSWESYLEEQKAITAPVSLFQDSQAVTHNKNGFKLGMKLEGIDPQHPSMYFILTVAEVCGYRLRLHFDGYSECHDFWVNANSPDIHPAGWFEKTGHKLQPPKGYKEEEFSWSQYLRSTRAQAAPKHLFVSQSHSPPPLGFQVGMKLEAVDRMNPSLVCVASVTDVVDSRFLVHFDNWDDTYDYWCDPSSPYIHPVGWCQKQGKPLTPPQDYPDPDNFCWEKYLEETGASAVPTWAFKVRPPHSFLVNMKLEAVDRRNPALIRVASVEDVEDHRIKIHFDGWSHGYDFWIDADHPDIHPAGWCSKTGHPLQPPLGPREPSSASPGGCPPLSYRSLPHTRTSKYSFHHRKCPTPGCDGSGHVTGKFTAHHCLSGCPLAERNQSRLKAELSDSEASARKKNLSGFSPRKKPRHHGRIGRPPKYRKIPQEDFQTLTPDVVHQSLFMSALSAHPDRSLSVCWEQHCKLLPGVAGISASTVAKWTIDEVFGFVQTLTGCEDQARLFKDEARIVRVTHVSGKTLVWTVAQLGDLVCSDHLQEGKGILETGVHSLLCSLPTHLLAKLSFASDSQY
#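 Displacement of a biotinylated histone H3(1-15) peptide monomethylated at Lys9 (75 nM) from L3MBTL1 (50 nM) was measured by AlphaScreen after a 30 min room-temperature compound incubation; cefsulodin titration served as intraplate control.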
# KDM4E inh – blocks human JMJD2E demethylase activity. AID 2147. JMJD2E catalytic domain, FDH-coupled NADH fluorescence (FDH is formaldehyde dehydrogenase). B2RXH2. Potency, µM (series often up to 57.1 µM), most hits filed as inhibitors. 230,000 compounds, 1.6% hits; active = well fitted inhibition curve with a large enough effect, not every such curve was filed as active; inconclusive = small, poorly fitted or top-dose-only effect, or another doubt; inactive = no such curve, though single readings can be large or run the other way; also: nearly all actives have a fitted effect of over 50% in size
# JMJD2A Tudor inh – JMJD2A Tudor domain (human) inhibition; AlphaScreen JMJD2A-Tudor / H3K4me3 peptide binding; Potency, µM (highest dose often 114 µM), usual class: inhibitors; 390,000 compounds, 4.4% hits; also: nearly all actives have a fitted effect of over 50% in size
# HP1b chromo inh – inhibitors of HP1-beta chromodomain binding to methylated histone tails; Potency, µM (series often up to 114 µM), most hits filed as inhibitors; P83916; 390,000 compounds, 0.56% hits; AlphaScreen HP1-beta / biotin-H3K9me3 peptide binding; also: nearly all actives have a fitted effect of over 70% in size
#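 Compound inhibition of the preformed complex between 50 nM HP1-beta and 50 nM biotinylated H3K9me3 peptide was read by AlphaScreen. Buffer was PBS pH 7.4 with 0.01% Tween-20. Incubations ran 30 min at room temperature, with 10 ug/mL donor/acceptor beads.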
# A number is an active result; n = inactive; u = inconclusive; x = no result given; [ ] = remark or other dose. Unless noted, calls follow the shape of the dose curve; as a rule, active = well fitted inhibition curve with a large enough effect; inconclusive = small, poorly fitted or top-dose-only effect; inactive = no such curve, though single readings can be large or run the other way.
SMILES,BAZ2B inh,PI5P4K alpha inh,L3MBTL1 inh,KDM4E inh,JMJD2A Tudor inh,HP1b chromo inh
C=CCOc1ccc(-c2nc3c(c(=O)[nH]c(=O)n3CCCC)n2C)cc1OC,n,n,n,u,31.6µM,n
COc1ccc(C(CCN2CCCC(C)C2)c2c(OC)cc(OC)c3c(-c4ccccc4)cc(=O)oc23)cc1 (stereo unspecified),n,n,x,n,u,n
CSc1ncccc1C(=O)OCC(=O)Nc1ccc2c(c1)CCC2,n,n,n,x,n,n
Nc1ccc(-c2cc3ccccc3oc2=O)cc1,n,n,x,x,n,n
Cn1c(CNC(=O)c2cccs2)n[nH]c1=S,n,n,n,n,14µM,n
CCc1ccccc1NC(=O)CSc1nc2[nH]c(=O)cc(O)c2s1,n,u,x,x,n,n
COc1ccc(-c2n[nH]c(=S)n2/N=C/C=C\c2ccccc2OC)cc1,n,n,n,u,89µM,n
CCCCCn1c(=O)[nH]c2cc(C(=O)NCc3ccc(OC)cc3)ccc2c1=O,n,x,x,x,n,n
CC(=O)N1CCCc2cc(S(=O)(=O)CCC(=O)N3CCN(c4cccc(C)c4)C(C)C3)ccc21 (stereo unspecified),50µM,n,x,n,56µM,n
CCc1ccc(N(CC(=O)NC2CCCC2)C(=O)CCC(=O)Nc2ccccn2)cc1,n,n,x,x,n,n
COCCN(Cc1ccc(C)c(Br)c1)S(=O)(=O)c1ccc2[nH]c(=O)ccc2c1,n,x,x,x,n,n
CCCCn1c(=O)[nH]c(=O)c2c1nc(-c1cc(Br)c(OCC)c(OC)c1)n2C,n,n,x,x,n,n
O=C(NCc1ccccc1Cl)c1cc2cccc3c2n1CCS3,n,x,x,x,n,n
O=C(COc1ccc([N+](=O)[O-])cc1)Nc1ccc(N2CCN(C(=O)c3ccco3)CC2)cc1,25µM,n,x,x,n,n
CCOC(=O)CSc1nc2sc(C(=O)O)c(C)c2c(=O)[nH]1,n,-76,n,n,n,n
CCCN1CCN(CC(=O)Nc2nnc(CC)s2)CC1,n,n,n,x,7.1µM,n
CCCCCC(=O)Nc1cccc(C2=NOC3(C2)C[C@H](C(N)=O)N(C(=O)CC#N)C3)c1 (stereo partly specified),56µM,x,x,n,x,x
CCN(CCCNC(=O)c1cc2c(=O)[nH]c3ccc(C)cc3c2s1)Cc1ccccc1,u,x,x,x,u,n
CC(C)[C@H](NC(=O)C1CCN(S(=O)(=O)c2ccc(F)cc2)CC1)C(=O)NCc1ccco1,n,n,x,x,35µM,n
COc1ccc(NC(=O)CC(NCc2ccccn2)C(=O)O)cc1 (stereo unspecified),3.2µM,n,14µM,n,13µM,n
CCn1c2ccccc2c2cc(C3C(C#N)=C(N)Oc4n[nH]c(COC)c43)ccc21 (stereo unspecified),n,x,x,10µM,u,n
COc1ccc(NC(=O)Cn2c(SCc3ccc(F)cc3)nc3cccnc32)c(OC)c1,n,x,x,x,n,n
O=C(Nc1ccc(Cl)cc1Cl)c1n[nH]c(Cn2cncn2)n1,56.2µM,n,n,n,u,n
CN(C)c1ccc(/C=N/n2c(C3CCCCC3)n[nH]c2=S)cc1,u,n,x,x,40µM,u
C=CCN1C(=O)/C(=C\c2ccco2)C(C(=O)OC)=C1C,45µM,n,u,n,u,n
SMILES,BAZ2B inh,PI5P4K alpha inh,L3MBTL1 inh,KDM4E inh,JMJD2A Tudor inh,HP1b chromo inh
Cc1ccc(CSc2nnc3[nH]c(=O)cc(C)n23)cc1,n,x,x,x,n,n
COC(=O)c1[nH]c(C)c(/C(O)=C2\C(=O)C(=O)N(CCN(C)C)C2c2ccccc2OC)c1C (stereo unspecified),n,n,n,n,45µM,n
O=C(O)c1ccc(CSc2nc3ccccc3c(=O)n2-c2ccccc2)cc1,n,n,n,x,n,n
O=C(CCN1C(=O)/C(=C/c2cccs2)SC1=S)N1CCCCC1,8.9µM,n,x,x,u,u
Cc1cc(/C=C2\SC(=O)N(C)C2=O)c(C)n1-c1ccc(O)cc1,50µM,n,n,x,u,n
COCCn1c(-c2ccc(OC)cc2)cnc1SCC(=O)Nc1ccc(OC)cc1OC,45µM,n,n,n,n,n
O=C(O)c1ccc(NCc2nc3ccccc3n2Cc2ccccc2)cc1,50µM,n,n,n,n,n
CC(=O)C1=C(O)C(=O)N(CC#N)C1c1cccs1 (stereo unspecified),n,n,n,n,79µM,n
O=C1CCCC(O)=C1N=Nc1c(Cl)cc(C(F)(F)F)cc1Cl,71µM,u,n,25µM,u,n
CCN(CC)CCSc1nc2ccccc2c(=S)n1-c1ccccc1,u,n,x,n,50µM,u
CCCCCc1cc(=O)oc2c(C(CCN3CCN(c4ccccc4)CC3)c3ccc(N(C)C)cc3)c(OC)cc(OC)c12 (stereo unspecified),6.3µM,n,x,u,22µM,u
S=c1[nH]ccn1-c1cccc(Cl)c1Cl,n,n,n,n,16µM,n
Cc1cc(OCCOCCNCc2ccccc2)ccc1C(C)C,u,n,n,x,20µM,u
COc1ccccc1N1CCN(C(=O)c2cnn(-c3cccc(Cl)c3)c2C2CCN(C(=O)OC(C)(C)C)CC2)CC1,n,x,x,x,u,n
O=S(=O)(c1ccc(Br)cc1)c1nc(-c2cccs2)oc1SCc1ccccc1F,n,x,x,x,n,n
C#CCOCCOCCOCCNc1nc(N2CCN(C(=O)[C@H]([C@@H](C)CC)n3cc(CCC(=O)O)nn3)CC2)nc(N2CCN(C(=O)[C@H](CCCCN)n3cc(CC(C)O)nn3)CC2)n1 (stereo partly specified),x,-70,x,x,u,n
O=C(C[n+]1ccccc1)Nc1ccccc1Br,25µM,n,u,n,n,n
Cc1ccc(C)c(CN2C(=O)c3ccccc3S(=O)(=O)c3ccc(C(=O)N4CCN(C)CC4)cc32)c1,89µM,n,x,x,n,n
Cc1cccc(N2CCN(c3ccc(N4C(=O)CCCC4=O)cc3[N+](=O)[O-])CC2)c1C,n,n,n,n,n,n
Cc1cccc(C)c1Nc1c(-c2ccc(O)cc2)nc2sccn12,39.8µM,x,x,x,44.7µM,15.8µM
CC(c1ccco1)N(C(=O)c1ccccc1NS(=O)(=O)c1cccc([N+](=O)[O-])c1)c1ccccn1 (stereo unspecified),n,n,n,u,n,n
Cc1cccc(NC(=O)c2cc3c([nH]c2=O)CC(c2ccccc2)CC3=O)c1 (stereo unspecified),n,x,x,x,n,n
CCNC(=O)NC(=O)C(C)OC(=O)[C@H](C)NS(=O)(=O)c1c(C)c(C)cc(C)c1C (stereo partly specified),n,n,x,n,n,n
Cc1ccc(NC(=O)CSc2nnc(-c3cccs3)o2)cc1S(=O)(=O)N1CCCCC1,n,n,n,n,n,n
COc1ccc(Nc2ccnc3ccccc23)cc1,n,u,n,n,n,n
CCN1/C(=C/c2ccc3cc(C)ccc3[n+]2CC)Sc2ccc3sccc3c21,x,n,x,x,u,u
CCNC(=S)N1CCN(C(=O)C(Cc2ccccc2)NC(C)=O)CC1 (stereo unspecified),n,n,x,n,n,n
Cc1ccc(C)c(S(=O)(=O)N2CCN(CC(=O)NC(=O)NCc3ccco3)CC2)c1,n,u,n,n,50.1µM,u
COc1cccc(N2CCN(c3ncnc4onc(-c5ccc(Cl)cc5)c34)CC2)c1,n,x,x,x,n,n
CNC(=O)CSc1nnc(-c2ccccc2F)n1CCc1ccccc1,n,n,n,n,n,n

# Screens: PubChem, National Center for Advancing Translational Sciences (NCATS)
